Calls of active or inactive are those of the source. Unless noted, no rule for the calls is given here.
Columns and labels:
[1] = resazurin metabolic signal in HepG2 cells – cell-based, resazurin fluorescence, 24 h, PK04 Diversity Set, profiling panel (AID 1172); conditions: HepG2 viability, higher = more signal; also: test concentration not given here
[2] = budding yeast growth changes without added modifier – OD600, strain BY4716, 24 h, basal condition, primary screen (AID 1173); conditions: S. cerevisiae BY4716 growth, OD600, 24 h; higher = more signal, called active from +8 up or from −8 down
[3] = viability profiling in MM1S myeloma cells – cell-based, resazurin fluorescence, basal, 24 h, PK04 Diversity Set, profiling panel (AID 1174); conditions: higher = more signal, called active from +8 up or from −8 down;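 also: MM1S multiple myeloma cell line; test concentration not given here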
[4] = biological target: Dihydroorotate dehydrogenase (quinone), mitochondrial (Plasmodium falciparum (isolate 3D7)) (UniProt Q08210); assay: inhibition of P. falciparum DHODH – biochemical, C-terminal His tag, absorbance 600 nm, primary screen (AID 1175); conditions: PfDHODH enzyme, DCIP absorbance 600 nm; higher = more signal, called active from +8 up or from −8 down;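 also: recombinant parasite enzyme with a five histidine tag at its C terminus; test concentration not given here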
[5] = inhibition of PAO1 biofilm formation – strain PAO1, LB-PBS medium, absorbance 600 nm, primary screen (AID 1176); also: test concentration not given here; conditions: P. aeruginosa PAO1 growth/biofilm, A600, 12 h; higher = more signal
[6] = growth modulation of vineyard yeast isolate – strain RM11-1a, OD600, basal, 24 h, primary screen (AID 1177);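 also: cultures grown under basal conditions with no added stressor; test concentration not given here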; conditions: S. cerevisiae RM11-1a growth, OD600, 24 h; higher = more signal, called active from +8 up or from −8 down
[7] = growth of efflux-deficient E. coli DRC39 – strain DRC39, OD650, 24 h, E. coli filamentation inducers, primary screen (AID 1178);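 also: growth measured as culture turbidity by optical density at 650 nm; test concentration not given here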; conditions: E. coli DRC39 acrAB, higher = more signal, called active from +8 up or from −8 down
[8] = growth of efflux-deficient E. coli DRC39 – strain DRC39, OD650, 48 h, E. coli filamentation inducers, primary screen (AID 1179);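 also: screen aims at cell division blockers that make cells filament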; conditions: E. coli DRC39 delta-acrAB growth, higher = more signal, called active from +8 up or from −8 down
[9] = viability profiling in RPMI8226 myeloma cells – cell-based, resazurin fluorescence, basal, 24 h, PK04 Diversity Set, profiling panel (AID 1180); conditions: higher = more signal;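 also: RPMI8826 multiple myeloma cell line at 5000 cells per well; test concentration not given here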
[10] = biological target: E3 ubiquitin-protein ligase XIAP (Homo sapiens) (UniProt P98170); assay: small molecules binding XIAP protein – biophysical, small-molecule microarray, fluorescence 635 nm, primary screen (AID 1181); conditions: higher = more signal;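 also: score merges 667 nm emission and signal to noise over triplicate slides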
E3 ubiquitin-protein ligase XIAP (Homo sapiens), sequence (P98170 whole entry, looked up): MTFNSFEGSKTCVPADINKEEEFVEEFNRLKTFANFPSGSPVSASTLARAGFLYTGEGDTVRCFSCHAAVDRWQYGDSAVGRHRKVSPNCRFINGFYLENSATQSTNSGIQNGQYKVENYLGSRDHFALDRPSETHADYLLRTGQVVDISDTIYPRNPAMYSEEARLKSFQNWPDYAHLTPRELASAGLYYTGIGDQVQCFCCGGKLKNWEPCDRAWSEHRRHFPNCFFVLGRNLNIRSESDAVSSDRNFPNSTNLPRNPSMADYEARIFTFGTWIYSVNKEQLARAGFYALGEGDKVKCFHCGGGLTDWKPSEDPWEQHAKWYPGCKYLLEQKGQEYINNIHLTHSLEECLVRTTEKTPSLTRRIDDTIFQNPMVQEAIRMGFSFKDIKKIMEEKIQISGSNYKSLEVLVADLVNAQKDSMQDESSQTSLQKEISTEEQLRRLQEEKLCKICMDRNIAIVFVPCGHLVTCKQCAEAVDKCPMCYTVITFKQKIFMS

Dihydroorotate dehydrogenase (quinone), mitochondrial (Plasmodium falciparum (isolate 3D7)), sequence (Q08210 whole entry, looked up): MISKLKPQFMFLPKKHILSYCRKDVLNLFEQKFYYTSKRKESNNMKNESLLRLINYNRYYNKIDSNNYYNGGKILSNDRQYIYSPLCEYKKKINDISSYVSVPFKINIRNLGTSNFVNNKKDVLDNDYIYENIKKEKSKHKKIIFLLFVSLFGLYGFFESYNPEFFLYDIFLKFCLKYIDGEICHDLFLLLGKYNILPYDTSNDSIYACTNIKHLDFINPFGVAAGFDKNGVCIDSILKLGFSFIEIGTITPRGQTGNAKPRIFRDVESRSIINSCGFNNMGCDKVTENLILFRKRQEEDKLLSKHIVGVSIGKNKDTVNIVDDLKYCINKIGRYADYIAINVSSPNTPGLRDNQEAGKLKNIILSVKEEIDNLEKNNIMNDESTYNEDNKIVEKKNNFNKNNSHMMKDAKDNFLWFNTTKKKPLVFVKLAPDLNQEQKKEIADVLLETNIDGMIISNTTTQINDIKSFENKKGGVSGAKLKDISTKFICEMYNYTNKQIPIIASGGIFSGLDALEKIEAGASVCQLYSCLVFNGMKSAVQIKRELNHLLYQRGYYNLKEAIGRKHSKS

| SMILES | z-score [1] | z-score [2] | z-score [3] | composite z-score [4] | z-score [5] | z-score [6] | z-score [7] | z-score [8] | z-score [9] | composite z-score [10] |
| --- | --- | --- | --- | --- | --- | --- | --- | --- | --- | --- |
| COc1ccc(C(=O)Nc2ccc(CN3C(=O)[C@]4(O[C@H](CC(=O)N(CCO)Cc5ccccc5)[C@@H]([Si](C)(C)c5ccc(OC)cc5)[C@@H]4C)c4ccccc43)cc2)cc1 | -1.18 | 0.352 (inactive) | -1.94 (inactive) | -0.633 (inactive) | 0.671 (inactive) | 2.51 (inactive) | -0.225 (inactive) | -0.575 (inactive) | -1.84 | -0.209 |
| C=C[C@H](OC)[C@@H](O)c1ccc(OC)c(O)c1 | 0.0143 | -0.506 (inactive) | 0.546 (inactive) | 0.255 (inactive) | 0.65 (inactive) | -0.0878 (inactive) | 0.37 (inactive) | 0.905 (inactive) | 0.252 | -0.289 |
| COC(=O)[C@@]1(Cc2ccccc2)[C@H]2c3cc(C(=O)N(C)C)n(Cc4ccc(Cl)c(C(F)(F)F)c4)c3C[C@H]2CN1C(=O)c1ccccc1 | -1.83 | 2.32 (inactive) | -2.53 (inactive) | 0.46 (inactive) | 1.43 (inactive) | 1.37 (inactive) | -1.4 (inactive) | -0.744 (inactive) | -2.95 | 0.331 |
| CO[C@H]1O[C@H](CO)[C@@H](OC(=O)CCc2ccccc2)[C@@H]2OC(=O)[C@@H](Cc3ccc4ccccc4c3)C/C=C/C[C@H](Cc3ccc4ccccc4c3)C(=O)O[C@@H]12 | -0.826 | -0.998 (inactive) | -0.333 (inactive) | -1.32 (inactive) | -0.0558 (inactive) | -1.11 (inactive) | 0.552 (inactive) | 0.9 (inactive) | -0.591 | 0.0302 |
| Cc1c(NC(=O)/C(C#N)=C/C=C/c2ccc([N+](=O)[O-])cc2)c(=O)n(-c2ccccc2)n1C | -0.559 | -0.546 (inactive) | 0.11 (inactive) | 0.142 (inactive) | -0.736 (inactive) | -0.254 (inactive) | -0.465 (inactive) | -0.412 (inactive) | 0.664 | -0.0581 |
| CN(C)CCCC[C@@H]1NC(=O)[C@H]2C[C@@H](C(=O)NCCCCCCNC(=O)CS)[C@@H](c3cccc(OCCO)c3)N2C1=O | -0.27 | -0.587 (inactive) | -0.956 (inactive) | -0.237 (inactive) | 0.463 (inactive) | -0.511 (inactive) | 0.329 (inactive) | 0.0044 (inactive) | -0.713 | -0.177 |
| C[C@H]1C2[C@H](Cc3ccccc3)NC(=O)[C@]23C(=O)N[C@@H](Cc2ccccc2)C(=O)N2CCC[C@H]2C(=O)NC/C=C/CC/C=C/C3[C@@H]2O[C@]12C (stereo not given in full) | -0.661 | 0.321 (inactive) | -0.299 (inactive) | -0.0587 (inactive) | 0.355 (inactive) | -0.0615 (inactive) | 0.159 (inactive) | -0.882 (inactive) | -0.39 | -0.0663 |
| COc1ccc([Si](C)(C)[C@@H]2[C@@H](CC(=O)N3CCC[C@H]3CO)O[C@]3(C(=O)N(Cc4cccc(N5C(=O)c6cccc7cccc5c67)c4)c4ccccc43)[C@H]2C)cc1 | -0.49 | 0.313 (inactive) | -1.84 (inactive) | -1.54 (inactive) | 0.343 (inactive) | 0.0797 (inactive) | 0.995 (inactive) | 0.787 (inactive) | -1.53 | 0.0834 |
| COc1ccc(CCNC(=O)[C@@]2(C)c3ccccc3C(=O)N(Cc3ccc(OC(F)(F)F)cc3)[C@H]2c2ccc(CO)cc2)cc1 | 1.4 | -0.553 (inactive) | 0.979 (inactive) | -0.0074 (inactive) | 1.05 (inactive) | 0.362 (inactive) | 0.0466 (inactive) | -0.657 (inactive) | 1.3 | -0.031 |
| O=C1C2C=CC(C(O)c3ccccn3)N(Nc3ccc([N+](=O)[O-])cc3)C2C(=O)N1c1ccccc1 (stereo not given) | -0.534 | 0.512 (inactive) | -0.494 (inactive) | 0.128 (inactive) | 1.17 (inactive) | -0.841 (inactive) | -0.63 (inactive) | -0.462 (inactive) | -1.03 | 0.359 |
| O=C1O[C@H](c2ccccc2)[C@H](c2ccccc2)N2[C@H]1[C@@H](C(=O)O)[C@]1(C(=O)Nc3ccc(C#CC4(O)CCCCCC4)cc31)[C@H]2c1ccccc1OCCO | 1.15 | -1.72 (inactive) | -0.65 (inactive) | -2.25 (inactive) | -0.645 (inactive) | 3.22 (inactive) | 0.703 (inactive) | 0.732 (inactive) | 0.305 | -0.0666 |
| C=CCOC(=O)[C@@H]1[C@H]2C(=O)O[C@H](c3ccccc3)[C@H](c3ccccc3)N2[C@H](c2ccc(OCCOC(=O)[C@@H]3C[C@@H]4C(=O)N[C@@H](CC(C)C)C(=O)N4[C@@H]3c3ccc(O)cc3)cc2)[C@@]12C(=O)Nc1ccc(I)cc12 | 0.438 | 0.893 (inactive) | 0.246 (inactive) | -1.42 (inactive) | 0.848 (inactive) | 1.75 (inactive) | 0.703 (inactive) | -0.215 (inactive) | 0.676 | 0.155 |
| C=CCNC(=O)[C@@H]1[C@H]2C(=O)O[C@H](c3ccccc3)[C@H](c3ccccc3)N2[C@H](c2ccc(O)cc2)[C@@]12C(=O)Nc1ccc(C#CC3=CCCCC3)cc12 | -0.496 | 0.233 (inactive) | -3.25 (inactive) | -0.691 (inactive) | 1.66 (inactive) | 1.28 (inactive) | -0.33 (inactive) | 0.254 (inactive) | -6.25 | 0.28 |
| C=CCOC(=O)[C@H]1[C@@H]2C(=O)O[C@@H](c3ccccc3)[C@@H](c3ccccc3)N2[C@@H](c2ccc(OCCOC(=O)[C@H]3C[C@H]4C(=O)NCC(=O)N4[C@H]3c3cccc(OCCO)c3)cc2)[C@]12C(=O)Nc1ccc(I)cc12 | -0.199 | 1.18 (inactive) | 0.265 (inactive) | 0.603 (inactive) | 1.88 (inactive) | 1.5 (inactive) | -0.274 (inactive) | 0.765 (inactive) | 0.973 | 0.0431 |
| C#CCN(C(=O)OC(C)(C)C)[C@H](CO)c1ccccc1 | 0.739 | -7.87 (inactive) | -0.351 (inactive) | -0.2 (inactive) | -0.234 (inactive) | -0.184 (inactive) | 0.47 (inactive) | -0.652 (inactive) | -0.336 | -0.005 |
| CC1(C)OB(/C=C\CC(OC(=O)c2ccncc2)c2ccccc2)OC1(C)C (stereo not given) | -0.159 | -1.17 (inactive) | 0.217 (inactive) | -0.413 (inactive) | -0.159 (inactive) | -0.786 (inactive) | 0.0147 (inactive) | -0.465 (inactive) | 0.143 | 0.0487 |
| COCCOC(=O)N1C(=O)[C@@]2(c3cc(C#CC4(O)CCCCCC4)ccc31)[C@H](C(N)=O)[C@H]1C(=O)O[C@H](c3ccccc3)[C@H](c3ccccc3)N1[C@@H]2c1ccc(OCCO)cc1 | -0.905 | 0.842 (inactive) | -3.72 (inactive) | 0.42 (inactive) | 2.53 (inactive) | 2.58 (inactive) | 0.141 (inactive) | 0.282 (inactive) | -3.3 | 0.128 |
| C=CC[C@H](O)c1ccc(O)c2ccccc12 | -0.129 | -15.1 (active) | -1.42 (inactive) | -1.86 (inactive) | 0.614 (inactive) | 0.891 (inactive) | 0.682 (inactive) | 0.419 (inactive) | -1.05 | -0.113 |
| CCOC(=O)C1=CCC(c2cccn2C(=O)OC(C)(C)C)N(S(=O)(=O)c2ccc(C)cc2)C1 (stereo not given) | 0.573 | -0.902 (inactive) | -0.926 (inactive) | 0.068 (inactive) | -0.144 (inactive) | 0.824 (inactive) | -0.484 (inactive) | 0.605 (inactive) | -0.538 | 0.177 |
| CC(CO)N1C(=O)[C@@H]2[C@H]3C(=O)OCC=C[C@H]3OC23C=CCN(c2ccc4ccccc4c2)C(=O)[C@@H]13 (stereo not given in full) | 0.984 | -0.0392 (inactive) | 0.224 (inactive) | 0.0007 (inactive) | -0.0432 (inactive) | -0.405 (inactive) | -0.398 (inactive) | -0.534 (inactive) | 0.492 | -0.138 |
| COC(=O)[C@@]1(Cc2ccc(OC)cc2)[C@@H]2[C@@H](CC(=O)[C@H]2CC(=O)C(=O)N(C)C)CN1C(=O)c1ccccc1 | -0.54 | 1.05 (inactive) | -2.89 (inactive) | -0.284 (inactive) | 1.02 (inactive) | 0.415 (inactive) | 0.243 (inactive) | 0.358 (inactive) | -4.19 | 0.489 |
| COCCOC(=O)N1C(=O)[C@@]2(c3cc(C#CCNC(N)=O)ccc31)[C@H](c1ccccc1OCCO)N1[C@H](c3ccccc3)[C@H](c3ccccc3)OC(=O)[C@H]1[C@@H]2C(=O)N1CCCCCCC1 | 0.875 | 1 (inactive) | 0.723 (inactive) | -0.321 (inactive) | 2.91 (inactive) | 1.09 (inactive) | -0.256 (inactive) | -0.276 (inactive) | -0.55 | -0.0143 |
| CN(C)CCCCNC(=O)[C@H]1C[C@H]2C(=O)N[C@@H](CCCCN(C)C)C(=O)N2[C@H]1c1ccc(O)cc1 | 0.828 | -1.95 (inactive) | 0.419 (inactive) | 0.245 (inactive) | 0.655 (inactive) | -1.52 (inactive) | 1.12 (inactive) | 1.67 (inactive) | 1.82 | -0.127 |
| O=C(NCCN1CCOCC1)[C@@H]1c2ccccc2C(=O)N(CC23CC4CC(CC(C4)C2)C3)[C@H]1c1ccc(CO)cc1 | 0.258 | -1.18 (inactive) | 0.631 (inactive) | 0.533 (inactive) | -0.121 (inactive) | 1.19 (inactive) | 0.1 (inactive) | 0.108 (inactive) | 0.96 | 0.0593 |
| CC(C)(C)OC(=O)CC[C@]1(C(N)=O)N=C(c2ccc(OCCCO)cc2)O[C@H]1c1ccccc1N=[N+]=[N-] | 0.551 | 0.0323 (inactive) | -0.446 (inactive) | 0.982 (inactive) | -0.0279 (inactive) | 0.979 (inactive) | 0.0489 (inactive) | 1.12 (inactive) | 0.596 | 0.333 |

Source: PubChem BioAssay
